Measured values: the supplement of paper PMC8728848
About 410 targets per protein were measured; listed, in parts, are those with the strongest signals and a random draw of the rest.

Assays:
Experiment in all cases: glycan array binding signal (z-score within array); higher = stronger binding
Conditions in all cases: glycan notation: IUPAC condensed, linker removed
[1] = molecular target: GlcNAc(b1-3)Gal(b1-4)GlcNAc(b1-3)Gal(b1-4)GlcNAc(b1-2)[GlcNAc(b1-3)Gal(b1-4)GlcNAc(b1-3)Gal(b1-4)GlcNAc(b1-6)]Man(a1-6)[GlcNAc(b1-3)Gal(b1-4)GlcNAc(b1-3)Gal(b1-4)GlcNAc(b1-2)Man(a1-3)]Man(b1-4)GlcNAc(b1-4)[Fuc(a1-6)]GlcNAc
How it was run: (§1)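 Columns mapping to the same glycan were averaged after glycan names were converted to IUPAC-condensed notation. The data come from 3228 arrays in the Consortium for Functional Glycomics database, limited to those with an available protein sequence. Binding is reported as a within-array Z-score averaged across arrays of one protein sequence and across linkers.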

[2] = molecular target: GlcNAc(b1-3)Gal(b1-4)GlcNAc(b1-3)Gal(b1-4)GlcNAc(b1-3)Gal(b1-4)GlcNAc(b1-3)Gal(b1-4)GlcNAc(b1-2)Man(a1-3)[GlcNAc(b1-3)Gal(b1-4)GlcNAc(b1-3)Gal(b1-4)GlcNAc(b1-3)Gal(b1-4)GlcNAc(b1-3)Gal(b1-4)GlcNAc(b1-2)Man(a1-6)]Man(b1-4)GlcNAc(b1-4)GlcNAc
How it was run: as §1

[3] = molecular target: GlcNAc(b1-3)Gal(b1-4)GlcNAc(b1-6)[GlcNAc(b1-3)]Gal(b1-4)GlcNAc
How it was run: as §1

[4] = molecular target: GlcNAc(b1-4)[GlcNAc(b1-6)]GalNAc
How it was run: as §1

[5] = molecular target: Man(a1-2)Man(a1-2)Man(a1-3)Man
How it was run: as §1

[6] = molecular target: Man(a1-2)Man(a1-2)Man(a1-6)[Man(a1-3)]Man
How it was run: as §1

[7] = molecular target: Man(a1-2)Man(a1-3)[Man(a1-2)Man(a1-6)]Man(a1-6)[Man(a1-2)Man(a1-2)Man(a1-3)]Man
How it was run: as §1

[8] = molecular target: Man(a1-3)[Man(a1-6)]Man(a1-6)[Man(a1-2)Man(a1-3)]Man(b1-4)GlcNAc(b1-4)GlcNAc
How it was run: as §1

[9] = molecular target: Neu5Ac(a2-3)Gal(b1-3)GlcNAc(b1-4)Gal(b1-4)Glc
How it was run: as §1

[10] = molecular target: Neu5Ac(a2-3)Gal(b1-3)[Neu5Ac(a2-6)]GalNAc
How it was run: as §1

[11] = molecular target: Neu5Ac(a2-3)Gal(b1-4)GlcNAc(b1-3)GalNAc
How it was run: as §1

[12] = molecular target: Neu5Ac(a2-3)Gal(b1-4)GlcNAc6S
How it was run: as §1

[13] = molecular target: Neu5Ac(a2-3)Gal(b1-4)[Fuc(a1-3)]GlcNAc(b1-3)Gal(b1-4)GlcNAc
How it was run: as §1

[14] = molecular target: Neu5Ac(a2-3)Gal(b1-4)[Fuc(a1-3)]GlcNAc6S
How it was run: as §1

[15] = molecular target: Neu5Ac(a2-3)GalNAc(b1-4)GlcNAc
How it was run: as §1

[16] = molecular target: Neu5Ac(a2-3)[GalNAc(b1-4)]Gal(b1-4)GlcNAc
How it was run: as §1

[17] = molecular target: Neu5Ac(a2-6)Gal(b1-4)GlcNAc(b1-2)Man
How it was run: as §1

[18] = molecular target: Neu5Ac(a2-6)Gal(b1-4)GlcNAc(b1-2)Man(a1-3)[GlcNAc(b1-2)Man(a1-6)]Man(b1-4)GlcNAc(b1-4)GlcNAc
How it was run: as §1

[19] = molecular target: Neu5Ac(a2-6)Gal(b1-4)GlcNAc(b1-2)Man(a1-3)[Man(a1-6)]Man(b1-4)GlcNAc(b1-4)GlcNAc
How it was run: as §1

[20] = molecular target: Neu5Ac(a2-6)Gal(b1-4)GlcNAc(b1-2)Man(a1-6)Man(b1-4)GlcNAc(b1-4)GlcNAc
How it was run: as §1

[21] = molecular target: Neu5Ac(a2-6)Gal(b1-4)GlcNAc(b1-2)Man(a1-6)[Man(a1-3)]Man(b1-4)GlcNAc(b1-4)GlcNAc
How it was run: as §1

[22] = molecular target: Neu5Ac(a2-6)Gal(b1-4)GlcNAc(b1-2)[Neu5Ac(a2-6)Gal(b1-4)GlcNAc(b1-4)]Man(a1-3)[GlcNAc(b1-4)][Neu5Ac(a2-6)Gal(b1-4)GlcNAc(b1-2)[Neu5Ac(a2-6)Gal(b1-4)GlcNAc(b1-6)]Man(a1-6)]Man(b1-4)GlcNAc(b1-4)GlcNAc
How it was run: as §1

B1: GS7807P-bth-537-23-537 (Bacteroides thetaiotaomicron) (protein)
chain: NYENINSNPYEAPDLSADGYALGSAMNNLAGCVVSPDVNTAQFTDCLLGGPLGGYFADSNAGFTETISNFNPKDDWSRVFLKSDKIIPTLYSNLTQVKLVSQNTNDPVPYAIAQVIKVAAMHRVTDAFGPIPYSQIGANGEIATPYDSQEVTYNTFFDELNAAIATLNENSNEQLVPTADYIYKGDVKKWIRFANSLKLRLAIRIAYANPVKAQQMAEEAVNPANGGVIESNADNATWNYFETSQNPIYVATRYNQVQTSDHGGVPCLTGGDTHAAADIICYMNGYKDNRREKFFTKSEWAGQDYVGMRRGIVIPELKTTGHKYSGVNIAPTSPLYWMNAAEVAFLRAEGQAVFNFSMGGTAESFYNQGIRLSFEQWGADGVEDYLKDDVNKPTAYTDPAGTNTYQNALSNITIKWNDSADKEEKQERIIVQKWIANWQLGNEAWADFRRTGYPKLIPVKENKSGGVVDSEKGARRMPYPLDEFVSNKANVEYAIANYLHGADNMATDVWWASKK
glycan array binding signal (z-score) [1]: 19.1 | glycan array binding signal (z-score) [2]: 0.265 | glycan array binding signal (z-score) [3]: -0.326 | glycan array binding signal (z-score) [4]: -0.32 | glycan array binding signal (z-score) [5]: -0.398 | glycan array binding signal (z-score) [6]: -0.343 | glycan array binding signal (z-score) [7]: -0.267 | glycan array binding signal (z-score) [8]: 2 | glycan array binding signal (z-score) [9]: -0.398 | glycan array binding signal (z-score) [10]: -0.387 | glycan array binding signal (z-score) [11]: -0.371 | glycan array binding signal (z-score) [12]: -0.377 | glycan array binding signal (z-score) [13]: 0.04 | glycan array binding signal (z-score) [14]: -0.338 | glycan array binding signal (z-score) [15]: -0.329 | glycan array binding signal (z-score) [16]: -0.363 | glycan array binding signal (z-score) [17]: -0.32 | glycan array binding signal (z-score) [18]: -0.356 | glycan array binding signal (z-score) [19]: 1.81 | glycan array binding signal (z-score) [20]: 0.297 | glycan array binding signal (z-score) [21]: 5.2 | glycan array binding signal (z-score) [22]: -0.083
